Measured values reported in PubChem BioAssay (EPA / NIEHS).
Values joined by “and” are separate entries in the source; they are usually repeats but may differ in a detail not shown here. Identical values can stand only once. Inconclusive results are not listed. Active and inactive are the calls of the source. The calls were made as follows, unless noted: active = hit-call score of the fitted dose curve at least 0.9, where 1 is the maximum; inactive = score below 0.9.

What was measured:
[1] = read-out: Secreted IgG (sIgG), gene 3500; experiment: BSK_BT_sIgG: BioMAP Diversity Plus: BT Assay for Secreted IgG (sIgG) Biomarker Activity (AID 2284226); settings: primary human B cells with PBMC
In short: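 Read-out: ELISA for secreted IgG after 24 h of chemical exposure in a B cell plus PBMC co-culture. Values reflect upward-direction fitting against DMSO negative controls.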

[2] = BSK_BT_Bcell_Proliferation: Viability Assessment in the BioMAP Diversity Plus: BT Assay for B cell Proliferation (AID 2284227); settings: primary human B cells with PBMC
In short: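 Using a human primary B cell–PBMC co-culture, the assay measures total protein by sulforhodamine B absorbance as a gauge of proliferation after 72 h. Analysis followed the positive fitting direction with DMSO as baseline.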

[3] = read-out: Interleukin 6 (IL6), IL6 (gene 3569); experiment: BSK_BT_xIL6: BioMAP Diversity Plus: BT Assay for Interleukin 6 (IL6) Biomarker Activity (AID 2284228); settings: primary human B cells with PBMC
In short: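 B cells and peripheral blood mononuclear cells (human primary co-culture) were dosed with chemical, and after 24 h IL-6 released into the medium was measured by Luminex xMAP. Responses were analysed as gain of signal over DMSO control.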

[4] = read-out: Interleukin 17A (IL17A), IL17A (gene 3605); experiment: BSK_BT_xIL17A: BioMAP Diversity Plus: BT Assay for Interleukin 17A (IL17A) Biomarker Activity (AID 2284229); settings: primary human B cells with PBMC
In short: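 Secreted IL-17A was the measured endpoint, read by Luminex xMAP multiplex in supernatants of a human B cell/PBMC co-culture harvested 24 h after chemical dosing. Signal increase relative to DMSO defined activity.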

[5] = read-out: Tumor necrosis factor (Homo sapiens) (UniProt P01375); experiment: BSK_BT_xTNFa: BioMAP Diversity Plus: BT Assay for Tumor necrosis factor alpha (TNF-alpha) Biomarker Activity (AID 2284230); settings: primary human B cells with PBMC
In short: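 Endpoint derived in the positive direction versus DMSO vehicle. Cells: B cells together with PBMC, exposed 24 h before TNF-alpha in the medium was read on the Luminex xMAP platform.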

[6] = read-out: Vascular cell adhesion molecule 1 (VCAM1), VCAM1 (gene 7412); experiment: BSK_MyoF_VCAM1: BioMAP Diversity Plus: MyoF Assay for Vascular cell adhesion molecule 1 (VCAM1) Biomarker Activity (AID 2284231); settings: primary human lung fibroblasts
In short: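 ELISA read-out of VCAM-1 on human lung fibroblasts 24 h after chemical treatment, with positive-direction curve fitting relative to DMSO controls. Parallel cultures were stained with sulforhodamine B for total protein to flag overt cytotoxicity.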

[7] = TAMU_HCS_1.5hr_SingleDonor1434_Cytotoxicity: Cytotoxicity Assessment using High-content Screening (HCS) Fluorescent Imaging for the Texas A&M University (TAMU) 1.5-hr Human Induced Pluripotent Stem Cell (iPSC)-derived Cardiotoxicity Assay (AID 2284234; active = hit-call score of the fitted dose curve at least 0.9, where 1 is the maximum)
In short: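 Human iPSC-derived cardiomyocytes dosed at 0.2, 1, 10, 100 uM final (0.5% DMSO) for 90 min at 37 C. Hoechst 33342-stained nuclei counted by 10x high-content imaging; POD is EC10, a 10% drop in total cell count versus DMSO.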

[8] = TAMU_PeakParms_SingleDonor1434_QT: Texas A&M University (TAMU) 1.5-hr Human Induced Pluripotent Stem Cell (iPSC)-derived Cardiomyocytes Calcium (Ca+2) Flux Assay for Cardiotoxicity: QT (decay-rise ratio) (AID 2284235; active = hit-call score of the fitted dose curve at least 0.9, where 1 is the maximum)
In short: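 iPSC-derived cardiomyocytes (single donor 1434) dosed at 0.2, 1, 10, 100 uM final in 0.5% DMSO, 90 min at 37C. Ca2+ flux fluorescence decay/rise ratio; EC05 (5% increase versus DMSO) as POD, excluding beat-arrest and severe-notch data.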

[9] = UKN4_HCS_LUHMES_cell_viability: Viability Assessment in the University of Konstanz (UKN) Leist Lab Neurite Outgrowth Assay in human LUHMES cells (UKN4) (AID 2284232)
In short: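 Fluorescence intensity from high-content imaging of Hoechst H-33342/calcein-AM-stained cells served as the viability read-out. Human LUHMES precursors were differentiated 2 days, replated and treated 24 h; curves were fitted bidirectionally against DMSO.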

[10] = UKN2_HCS_IMR90_cell_viability: Viability Assessment in the University of Konstanz (UKN) Leist Lab Neural Crest Cell Migration Assay in human induced IMR90 Pluripotent Stem Cells (UKN2) (AID 2284233);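 also: viability of neural crest cells differentiated from IMR90 iPSC measured by calcein-AM fluorescence imaging; cells exposed to compound for 24 h after a 24 h migration phase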
In short: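 Neural crest cells derived from IMR90 iPSC migrate into a stopper-free zone for 24 h in EGF/FGF medium, then are exposed to compound for 24 h. Viability assessed by calcein-AM and Hoechst staining with high-content imaging, fitted bidirectionally versus DMSO.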

Measured: AC50

Chain of Tumor necrosis factor (Homo sapiens) (P01375 whole entry, looked up): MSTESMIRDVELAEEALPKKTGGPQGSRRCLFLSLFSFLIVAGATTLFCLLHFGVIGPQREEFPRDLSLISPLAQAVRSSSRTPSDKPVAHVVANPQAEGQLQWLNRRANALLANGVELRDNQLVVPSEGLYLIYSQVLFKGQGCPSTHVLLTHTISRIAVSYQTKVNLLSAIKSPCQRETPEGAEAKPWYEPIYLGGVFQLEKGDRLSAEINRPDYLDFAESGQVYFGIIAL

CCCCCCCCCCCCCCCCCC[N+](C)(C)Cc1ccccc1
active: [1] 0.66 µM | [2] 1.88 µM | [3] 6.37 µM | [4] 792 nM | [5] 3.16 µM | [6] 2.72 µM

O=C(CC(=O)C(F)(F)C(F)(F)C(F)(F)F)c1cccs1
inactive: [6]
active: [1] 19 µM and 20.1 µM | [2] 43 µM and 40.8 µM | [3] 29.8 µM and 22.1 µM | [4] 30 µM and 24.5 µM | [5] 35.6 µM and 39.6 µM

O=C1NS(=O)(=O)c2ccccc21
inactive: [7] | [8]

O=C1OC2(c3ccccc31)c1cc(I)c(O)c(I)c1Oc1c2cc(I)c(O)c1I
active: [6] 9.09 µM
inactive: [1] | [2] | [3] | [4] | [5]

CCOC(=O)CN[C@@H](C(=O)N1CC[C@H]1C(=O)NCc1ccc(/C(N)=N/O)cc1)C1CCCCC1
inactive: [1] | [2] | [3] | [4] | [5] | [6]

CC1=NN(c2ccccc2)C(=O)C1
inactive: [1] | [2] | [4] | [5] | [6]
active: [3] 3.91 µM

O=C(CCCN1CCC(O)(c2ccc(Cl)cc2)CC1)c1ccc(F)cc1
inactive: [9] | [10]

CC[N+](CC)(CC)Cc1ccccc1
inactive: [1] | [2] | [3] | [4] | [5] | [6]

O=C(NCc1ncc(C(F)(F)F)cc1Cl)c1c(Cl)cccc1Cl
inactive: [6]
active: [1] 9.52 µM | [2] 20 µM | [3] 20 µM | [4] 15500 nM | [5] 20 µM

COC1=CC(=O)C[C@@H](C)[C@]12Oc1c(Cl)c(OC)cc(OC)c1C2=O
active: [1] 30.9 µM | [2] 37.3 µM | [5] 20 µM
inactive: [3] | [4] | [6]

CC(=O)Nc1ccc(O)cc1
inactive: [8]

Nc1ccn([C@@H]2O[C@H](CO)[C@@H](O)C2O)c(=O)n1 (stereo partly specified)
inactive: [9] | [10]

O=C(O)C(F)(F)OC(F)(F)C(F)(F)OC(F)(F)C(F)(F)OC(F)(F)C(F)(F)C(F)(F)C(F)(F)F
active: [1] 42.5 µM and 34.9 µM | [3] 43.1 µM and 52.8 µM | [4] 41.8 µM and 51.3 µM | [5] 48.6 µM and 53.5 µM | [6] 12.5 µM and 12.3 µM
inactive: [2]
